Among the data in PubChem BioAssay are growth inhibition, inhibition and outcome values, retold here.

Assay [1] in a line: antimalarial activity against Dd2 strain (AID 2302;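 active = growth inhibition above 50% at the single 2 µM test dose, taken to imply half-maximal potency below 2 µM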;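 note: 0% = DMSO untreated growth and 100% = chloroquine plus artemisinin killed control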). The settings on record: P. falciparum Dd2 in RBCs, LDH growth readout, 72 h; at 2 µM; active compounds read high.
Assay [2] can be described thus: HepG2 cytotoxicity, primary screen, cytotoxicity control for P. falciparum antimalarial project, cell-based, ATP luminescence (AID 2303;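 active = inhibition above 50%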;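 note: 0% = DMSO wells and 100% = digitonin-killed cells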). The note with it: HepG2 viability, 24-48 h, at 10 µM, active compounds read high.
The target in assay [3] is L-lactate dehydrogenase (Plasmodium falciparum (isolate CDC / Honduras)) (UniProt Q27743). The experiment in a line: PfLDH activity inhibition – cell lysate, 3D7 strain, counter-screen for P. falciparum growth inhibition project (AID 2304).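 Note: 0% = vehicle and 100% = reference inhibitor.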 The settings on record: P. falciparum 3D7 crude extract, LDH APAD/NBT absorbance; at 2 µM; active compounds read high.
Chain of L-lactate dehydrogenase (Plasmodium falciparum (isolate CDC / Honduras)) (Q27743 whole entry, looked up): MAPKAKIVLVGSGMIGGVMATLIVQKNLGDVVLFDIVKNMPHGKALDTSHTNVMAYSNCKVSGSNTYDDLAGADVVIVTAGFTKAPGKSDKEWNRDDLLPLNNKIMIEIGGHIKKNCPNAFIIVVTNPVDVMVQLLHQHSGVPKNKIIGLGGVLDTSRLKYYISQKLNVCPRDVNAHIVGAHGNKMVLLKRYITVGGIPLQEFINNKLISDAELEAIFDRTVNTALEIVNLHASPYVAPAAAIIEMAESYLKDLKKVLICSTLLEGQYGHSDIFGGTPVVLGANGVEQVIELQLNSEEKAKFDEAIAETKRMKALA
Assay [4] in a line: inhibition of 3D7 malaria parasite growth – strain 3D7 (AID 2306).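 Note: 0% = DMSO wells and 100% = chloroquine plus artemisinin control wells.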 The note with it: P. falciparum 3D7 erythrocytic growth, LDH absorbance, 72 h; at 2 µM; active compounds read high.
Assay [5] has as its target Calcium-dependent protein kinase 1 (Plasmodium falciparum (isolate 3D7)) (UniProt P62344). Put plainly: PfCDPK1 kinase inhibitors, biochemical, TCAMS library (AID 1159585; cut-off not given, nearly all actives have IC50 up to about 0.98 µM;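 note: inhibitors leave more ATP so luminescence rises with inhibition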). The note with it: recombinant PfCDPK1, Kinase-Glo ATP depletion luminescence.
In assay [6] the target is Plasmodium falciparum protein kinase 6 (PK6, PF3D7_1337100) (UniProt Q8IDW1). Put plainly: PfPK6 kinase inhibitors, biochemical, TCAMS library (AID 1159586). The note with it: recombinant PfPK6, Kinase-Glo ATP depletion luminescence.
Chain of Plasmodium falciparum protein kinase 6 (PK6, PF3D7_1337100) (Q8IDW1 1-305): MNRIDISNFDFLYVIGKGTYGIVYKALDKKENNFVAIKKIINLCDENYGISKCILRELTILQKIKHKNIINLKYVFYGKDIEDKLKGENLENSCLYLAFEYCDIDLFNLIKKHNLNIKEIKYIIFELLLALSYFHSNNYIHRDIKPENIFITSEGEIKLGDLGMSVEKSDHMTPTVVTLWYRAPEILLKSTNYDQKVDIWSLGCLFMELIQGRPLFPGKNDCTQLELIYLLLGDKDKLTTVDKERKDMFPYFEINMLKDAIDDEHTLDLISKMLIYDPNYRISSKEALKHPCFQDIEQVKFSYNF
Assay [7] concerns the target Protein kinase 7 (PK7), Plasmodium falciparum 3D7 (PF3D7_0213400) (UniProt Q7YTF7). The experiment in a line: inhibition of Plasmodium PK7 catalytic activity – biochemical, TCAMS antimalarial set, Kinase-Glo luminescence (AID 1159587). The note with it: recombinant PfPK7, Kinase-Glo ATP depletion luminescence.
Assay [8] has as its target Calcium-dependent protein kinase 4 (Plasmodium falciparum (isolate 3D7)) (UniProt Q8IBS5). Put plainly: PfCDPK4 kinase inhibitors, biochemical, TCAMS library (AID 1159588; cut-off not given, nearly all actives have IC50 up to about 0.91 µM). The note with it: recombinant PfCDPK4, Kinase-Glo ATP depletion luminescence.

Unmarked numbers belong to inactive results. For some assays here: Entries with a potency or affinity are not part of this list. Calls of active or inactive are those of the source. Unless noted, the rule behind the calls is not given here.

Chain of Protein kinase 7 (PK7), Plasmodium falciparum 3D7 (PF3D7_0213400) (Q7YTF7 1-343): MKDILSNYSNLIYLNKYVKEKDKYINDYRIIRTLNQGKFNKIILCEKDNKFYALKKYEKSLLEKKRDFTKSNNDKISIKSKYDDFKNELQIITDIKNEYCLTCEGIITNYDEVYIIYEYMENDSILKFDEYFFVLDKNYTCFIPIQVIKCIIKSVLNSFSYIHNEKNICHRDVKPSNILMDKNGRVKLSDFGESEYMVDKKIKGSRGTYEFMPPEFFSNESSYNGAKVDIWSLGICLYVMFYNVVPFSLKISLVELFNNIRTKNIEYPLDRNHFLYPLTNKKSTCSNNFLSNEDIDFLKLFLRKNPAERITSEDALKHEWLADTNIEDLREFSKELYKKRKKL
Chain of Calcium-dependent protein kinase 1 (Plasmodium falciparum (isolate 3D7)) (P62344 whole entry, looked up): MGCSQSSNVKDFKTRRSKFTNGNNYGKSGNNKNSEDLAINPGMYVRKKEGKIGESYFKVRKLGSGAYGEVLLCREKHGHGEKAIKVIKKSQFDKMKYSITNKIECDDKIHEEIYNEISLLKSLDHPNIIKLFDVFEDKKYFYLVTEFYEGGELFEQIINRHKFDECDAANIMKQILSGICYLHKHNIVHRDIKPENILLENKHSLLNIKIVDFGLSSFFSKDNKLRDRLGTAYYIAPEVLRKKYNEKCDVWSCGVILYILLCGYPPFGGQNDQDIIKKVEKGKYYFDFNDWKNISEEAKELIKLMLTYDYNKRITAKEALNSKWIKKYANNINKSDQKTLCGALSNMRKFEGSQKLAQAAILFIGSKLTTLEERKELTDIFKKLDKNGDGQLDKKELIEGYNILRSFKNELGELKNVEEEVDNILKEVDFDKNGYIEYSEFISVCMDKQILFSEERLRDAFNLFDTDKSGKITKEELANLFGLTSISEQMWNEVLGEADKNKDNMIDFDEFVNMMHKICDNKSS
Chain of Calcium-dependent protein kinase 4 (Plasmodium falciparum (isolate 3D7)) (Q8IBS5 whole entry, looked up): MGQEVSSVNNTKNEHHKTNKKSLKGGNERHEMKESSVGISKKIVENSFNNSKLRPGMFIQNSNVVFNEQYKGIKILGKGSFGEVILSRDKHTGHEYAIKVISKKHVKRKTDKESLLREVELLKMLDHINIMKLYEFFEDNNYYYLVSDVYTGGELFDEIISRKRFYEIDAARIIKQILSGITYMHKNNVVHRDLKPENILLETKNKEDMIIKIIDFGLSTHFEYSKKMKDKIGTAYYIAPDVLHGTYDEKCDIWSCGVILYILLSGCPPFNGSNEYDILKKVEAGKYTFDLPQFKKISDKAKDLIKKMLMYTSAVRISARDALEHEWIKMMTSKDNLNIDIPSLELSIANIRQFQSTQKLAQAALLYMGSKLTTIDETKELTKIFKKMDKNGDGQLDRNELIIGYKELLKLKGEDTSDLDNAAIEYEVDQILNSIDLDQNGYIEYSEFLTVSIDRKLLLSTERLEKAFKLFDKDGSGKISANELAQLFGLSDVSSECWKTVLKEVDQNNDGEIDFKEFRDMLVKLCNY

Regarding `FC(F)(F)c1ccc2nc(-c3cccc(-c4ccc(CNCC5CCCO5)cc4)c3)[nH]c2c1` (configuration not stated), the growth inhibition in assay [1] and in assay [4] was 99% (active) each time. Further, the inhibition was 29% in assay [2] and -7% in assay [3]. Further, the result in assay [5], in assay [6], in assay [7] and in assay [8] was inactive.

In the case of `COc1ccc(-c2cc3nc4c(c(NCCCn5ccnc5)n3n2)CCCC4)cc1`, the growth inhibition in assay [1] is 74% (active); in assay [4], 95% (active). Further, the inhibition in assay [2] was 5%; in assay [3], -2%. Further, the result in assay [5], in assay [6], in assay [7] and in assay [8] was inactive.

As to `CCCCCCN1CCN(Cc2cccc(NC(=O)c3cc4ccccc4s3)c2)CC1`, the growth inhibition in assay [1] is 68% (active); in assay [4] it was 93% (active). Moreover, the inhibition in assay [2] was 20%; in assay [3] it was -1%. The outcome in assay [5], in assay [6], in assay [7] and in assay [8] was inactive.

As to `COC(=O)c1c(NC(=O)c2cccc(C(F)(F)F)c2)sc2c1CCN(Cc1ccccc1)C2`, the values for the growth inhibition in assay [1] and in assay [4] were 61% (active) and 84% (active), respectively. In addition, the inhibition was 9% in assay [2] and 0% in assay [3]. Besides, the result in assay [5], in assay [6], in assay [7] and in assay [8] was inactive.

Take `COc1cccc(CN2CCCN(Cc3cccc(NC(=O)c4ccc(Cl)c(Cl)c4)c3)CC2)c1`: the results for the growth inhibition in assay [1] and in assay [4] were 11% and 89% (active), respectively. Also, the inhibition in assay [2] is 26%; in assay [3], 0%. Also, the outcome in assay [5], in assay [6], in assay [7] and in assay [8] was inactive.

Turning to `CS(=O)(=O)CCNc1nccc(N2CCc3ncnc(Nc4ccc(OCc5cccc(F)c5)c(Cl)c4)c3C2)n1`, the results for the growth inhibition in assay [1] and in assay [4] were 100% (active) and 101% (active), respectively. Further, the figures for the inhibition in assay [2] and in assay [3] were 8% and -4%, respectively. Besides, the result in assay [5], in assay [6], in assay [7] and in assay [8] was inactive.

Regarding `COc1cccc(-c2ccc(NC(=O)C3CCCN(Cc4cccc(OC)c4O)C3)cc2)c1` (configuration not stated), the growth inhibition in assay [1] was 78% (active); in assay [4] it was 98% (active). In addition, the inhibition in assay [2] is 13%; in assay [3], 1%. In addition, the result in assay [5], in assay [6], in assay [7] and in assay [8] was inactive.

Consider `CN(C)CCN(C)Cc1ccc(-c2cccc(NC(=O)c3ccc(Cl)cc3)c2)cc1`, for which the growth inhibition in assay [1] is 71% (active); in assay [4] it was 97% (active). Moreover, the values for the inhibition in assay [2] and in assay [3] were 69% (active) and -5%, respectively. For the same compound, the result in assay [5], in assay [6], in assay [7] and in assay [8] was inactive.

With `Cc1ccc(S(=O)(=O)NC2CCN(c3ccnc4cc(Cl)ccc34)C2)cc1` (configuration not stated), the results for the growth inhibition in assay [1] and in assay [4] were 90% (active) and 99% (active), respectively. Besides, the inhibition in assay [2] is 21%; in assay [3], -3%. Besides, the result in assay [5], in assay [6], in assay [7] and in assay [8] was inactive.

Turning to `CCS(=O)(=O)Nc1ccc2[nH]cc(C3CCN(CCC4CCN(C(=O)/C=C/c5ccc(Cl)c(Cl)c5)CC4)CC3)c2c1`, the figures for the growth inhibition in assay [1] and in assay [4] were 94% (active) and 99% (active), respectively. The inhibition in assay [2] is 34%; in assay [3], -2%. Besides, the result in assay [5], in assay [6], in assay [7] and in assay [8] was inactive.

As for `Cn1c(=N)n(CC(=O)N2CCc3ccc(Cl)cc3C2Cc2ccc(Cl)c(Cl)c2)c2ccccc21` (configuration not stated), the growth inhibition is 52% (active) in assay [1] and 102% (active) in assay [4]. Further, the inhibition in assay [2] is 99% (active); in assay [3], -1%. In addition, the outcome in assay [5], in assay [6], in assay [7] and in assay [8] was inactive.

Turning to `O=C1CCCN1CCCNCc1ccc(-c2cccc(-c3nc4ccccc4[nH]3)c2)cc1`, the results for the growth inhibition in assay [1] and in assay [4] were 0% and 96% (active), respectively. In addition, the inhibition in assay [2] was 19%; in assay [3], -5%. The outcome in assay [5], in assay [6], in assay [7] and in assay [8] was inactive.

Consider `c1cc(CNC2Cc3ccccc3C2)cc(-c2cnc(N3CCNCC3)nc2)c1`, for which the growth inhibition in assay [1] is 65% (active); in assay [4], 93% (active). For the same compound, the inhibition in assay [2] is 43%; in assay [3], -9%. Besides, the result in assay [5], in assay [6], in assay [7] and in assay [8] was inactive.

Consider `COc1cc2ncnc(Nc3ccc4nc(-c5ccccc5)[nH]c4c3)c2cc1OC`, for which the values for the growth inhibition in assay [1] and in assay [4] were 32% and 92% (active), respectively. Also, the inhibition in assay [2] is 15%; in assay [3], -5%. Also, the result in assay [5], in assay [6], in assay [7] and in assay [8] was inactive.

In the case of `Cc1ccc(NC(=O)c2ccc3nccnc3c2)cc1OC1CCN(Cc2ccc(F)cc2)CC1`, the growth inhibition in assay [1] is 24%; in assay [4], 87% (active). Besides, the inhibition in assay [2] was 16%; in assay [3] it was 4%. The result in assay [5], in assay [6], in assay [7] and in assay [8] was inactive.

With `NC(N)=NN=Cc1ccc2c(c1)Cc1ccccc1-2`, the results for the growth inhibition in assay [1] and in assay [4] were 81% (active) and 100% (active), respectively. The values for the inhibition in assay [2] and in assay [3] were 72% (active) and -2%, respectively. The outcome in assay [5], in assay [6], in assay [7] and in assay [8] was inactive.

Regarding `O=C(Nc1ccc(OC2CCN(Cc3ccsc3)C2)c(Cl)c1)c1ccc2ncccc2c1` (configuration not stated), the growth inhibition in assay [1] is 10%; in assay [4], 88% (active). The inhibition is 84% (active) in assay [2] and -1% in assay [3]. Also, the outcome in assay [5], in assay [6], in assay [7] and in assay [8] was inactive.

Turning to `COc1ccc(CN(C)CCOc2ccc(NC(=O)c3cccc4c(=O)c5cc(SC)ccc5[nH]c34)cc2)cc1OC`, the growth inhibition in assay [1] is 98% (active); in assay [4], 96% (active). In addition, the inhibition was 67% (active) in assay [2] and 1% in assay [3]. Further, the outcome in assay [5], in assay [6], in assay [7] and in assay [8] was inactive.

As to `COc1ccc(N2C(N)=NC(N)=NC2(C)C)cc1OC`, the results for the growth inhibition in assay [1] and in assay [4] were -4% and 95% (active), respectively. Moreover, the inhibition in assay [2] was 13%; in assay [3], -2%. Also, the outcome in assay [5], in assay [6], in assay [7] and in assay [8] was inactive.
